Results as given in PubChem BioAssay (NCI).
The panel holds about 83,000 compounds, 20% with a hit somewhere; the sample as a whole holds those more often.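 A percent growth of 40 corresponds to 60% growth inhibition; 0 means no net growth; -100 means all cells died. Active threshold: below 10.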 Unmarked numbers belong to inactive results. The source made the active and inactive calls.

Legend:
Experiment in all cases: NCI-60 one-dose screen, 48 h (100 = growth as untreated, 0 = no growth, -100 = all killed)
Conditions in all cases: 10 µM
NCI-H226 lung = test system: NCI-H226 lung
NCI-H322M lung = test system: NCI-H322M lung
HOP-62 NSCLC = test system: HOP-62 NSCLC
NCI-H460 lung = test system: NCI-H460 lung
HOP-92 NSCLC = test system: HOP-92 NSCLC
NCI-H522 lung = test system: NCI-H522 lung
A549/ATCC NSCLC = test system: A549/ATCC NSCLC
786-0 renal = test system: 786-0 renal
COLO 205 colon = test system: COLO 205 colon

| Structure (SMILES) | growth (NCI-H226 lung) | growth (NCI-H322M lung) | growth (HOP-62 NSCLC) | growth (NCI-H460 lung) | growth (HOP-92 NSCLC) | growth (NCI-H522 lung) | growth (A549/ATCC NSCLC) | growth (786-0 renal) | growth (COLO 205 colon) |
| --- | --- | --- | --- | --- | --- | --- | --- | --- | --- |
| CO[C@@H]1CSS[C@H]1Cn1nc(-c2ccc(Oc3ccccc3)cc2)c2c(N)ncnc21 | 24.7% | 76.4% | 111% | 77.4% | 57.9% | 17.3% | 45.7% | 55.3% | 61.8% |
| O=c1[nH]n(C(=S)N/N=C/c2ccc(F)cc2)c(=O)c2ccccc12 | 71.9% | 83.9% | 80.3% | 55.9% | 77% |  | 82.4% | 76.5% | 105% |
| COc1ccc2[nH]c(O)c(N=NC(=O)COc3ccc(NC(=O)Nc4ccc(Cl)c(Cl)c4)cc3)c2c1 | -75.6% (active) | 16.6% | -36% (active) | 15.5% | -47.4% (active) | -90% (active) | -54.5% (active) | -33.2% (active) | -49.3% (active) |
| COc1ccc(/C=C/C(=O)c2ccc(NC(=O)CN3C(=O)NC(C)(c4ccccc4)C3=O)cc2)cc1 (stereo not given) | 80.3% | 105% | 95.1% | 102% | 120% | 86.8% | 85.9% | 81.2% | 106% |
| NS(=O)(=O)c1ccc(NC(=O)CSc2ccc(-c3ccc(Cl)cc3)nn2)c(Br)c1 | -5.33% (active) | 48.5% | 2.17% (active) | 23% | -14.4% (active) | 63.6% | 28.5% | 19.1% | 69.4% |
| C/C(=N\N=C\c1ccc(Cl)c([N+](=O)[O-])c1)c1ccc2c(c1)Nc1ccccc1S2 | -25.2% (active) | 50% | 47.5% | 1.22% (active) | 32.6% | 33.2% |  | 52.1% | 32.1% |
| O=c1nc(-c2ccccc2)cc(-c2cc3ccccc3nc2Cl)[nH]1 | 35.6% | 64.4% | 42.5% | 2.46% (active) | 41.8% | 51.2% | 68.9% | -19.8% (active) | 45% |
| CC(=O)Oc1ccccc1C(=O)Oc1ccc(C(=O)/C=C/c2ccncc2)cc1 | 62.8% | 66.5% | 83.4% | 35.6% | 94.1% | 59.1% | 81% | 53.2% | 40.4% |
